Data on 50 compounds can be found in ChEMBL document CHEMBL3988442, “University of Dundee, Small-Polar-MMV Screening Library” (2021).

Assay [1] has as its target T1, Aspartate--tRNA(Asp/Asn) ligase (Mycobacterium tuberculosis (strain ATCC 25618 / H37Rv)) (UniProt P9WFW3). Note: in the data most compounds retested in dose-response had high values.
T1 sequence (whole entry): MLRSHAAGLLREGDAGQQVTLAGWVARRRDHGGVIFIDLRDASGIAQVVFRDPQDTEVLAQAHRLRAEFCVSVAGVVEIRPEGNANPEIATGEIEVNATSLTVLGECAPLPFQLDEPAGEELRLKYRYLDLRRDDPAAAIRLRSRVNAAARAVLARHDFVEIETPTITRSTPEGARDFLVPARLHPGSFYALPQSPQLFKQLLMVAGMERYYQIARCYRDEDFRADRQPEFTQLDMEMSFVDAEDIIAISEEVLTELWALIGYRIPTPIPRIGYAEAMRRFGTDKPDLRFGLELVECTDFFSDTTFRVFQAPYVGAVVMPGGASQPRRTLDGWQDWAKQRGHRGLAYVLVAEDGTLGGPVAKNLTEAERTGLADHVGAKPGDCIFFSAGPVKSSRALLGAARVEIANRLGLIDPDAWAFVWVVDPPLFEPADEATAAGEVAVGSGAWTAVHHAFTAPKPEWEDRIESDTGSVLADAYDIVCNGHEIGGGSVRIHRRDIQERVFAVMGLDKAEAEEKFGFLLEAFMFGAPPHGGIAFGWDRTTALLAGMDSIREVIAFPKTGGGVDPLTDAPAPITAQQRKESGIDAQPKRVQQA
Description: Assay for Asp RNA synthetase-1 from Mycobacterium tuberculosis. In kind it is functional. On the set-up: scale not given: direction of the effect not stated beside the values. The settings on record: 30 µM.

The target of assay [2] is Shiga toxin 2 (Escherichia coli O157:H7) (UniProt P09385+P09386). Description: E. coli 0.157:H7 Shiga Toxin SOP - stx2 screening assay. In kind it is functional. On the set-up: scale not given: direction of the effect not stated beside the values. The settings on record: 30 µM.

As for `CN(Cc1cncnc1)Cc1cn2c(n1)CN(C1CCOC1)CC2` (stereo not given), the Percent Effect in assay [1] is 7.69%; in assay [2], -15.6%.
The corresponding values for `CC(C)(C)c1n[nH]c(C2CN(C(=O)CCc3cscn3)CCO2)n1` (stereo not given) are -2.97% and 7.94%.
As to `O=C(c1cccc(N2CCCC2=O)c1)N1CCCC(n2cncn2)C1` (stereo not given), the Percent Effect in assay [1] is -4.55%; in assay [2], 17.8%.
The corresponding values for `Cc1cc(CN2CCN(C(=O)NC(C)Cn3ccnc3)CC2)no1` (stereo not given) are -1.75% and 21%.
On to `O=C(Cc1noc2ccccc12)N1CCCC1c1noc(C2CC2)n1` (stereo not given), for which the Percent Effect was -3.11% in assay [1] and 8.27% in assay [2].
The like results for `Cc1ccc(C(=O)N2CCSCC2)cc1NC(=O)Cn1cncn1` were, in that order, -1% and -22.8%.
The like results for `c1cnn(CC2CN(Cc3noc(C4CC4)n3)CCO2)c1` (stereo not given) were, in that order, 0.485% and 5.97%.
Turning to `O=C(Nc1cnn(CCN2CCOCC2)c1)c1ccccn1`, the Percent Effect in assay [1] is -1.48%; in assay [2], 19.4%.
Turning to `Cc1ccc(CN2CC(C(=O)N3CCCC3)C3(CCOCC3)C2)s1` (stereo not given), the figures for the Percent Effect in assay [1] and in assay [2] were 10.8% and -7.63%, respectively.
Turning to `O=C(Nc1ccc(F)cc1)N1C[C@H]2C[C@H](C(=O)N3CCOCC3)[C@@H](C1)O2`, the Percent Effect in assay [1] is 0.452%; in assay [2], -11.7%.
Take `O=C(NCc1cc[nH]n1)NCC(c1ccccc1Cl)N1CCCC1` (stereo not given): the Percent Effect in assay [1] amounted to 5.68%; in assay [2] it was 4.8%.
Regarding `CSc1nccn1-c1cccc(C(=O)NCCCN2CCOCC2)c1`, the Percent Effect was -1.07% in assay [1] and 27.6% in assay [2].
`O=C(NC[C@]12COC[C@H]1CN(Cc1nccs1)C2)N1CCCC1`: the values for the Percent Effect in assay [1] and in assay [2] were 1.45% and -23.5%, respectively.
As for `Cc1noc(NC(=O)c2ccc(Br)s2)n1`, the figures for the Percent Effect in assay [1] and in assay [2] were 2.08% and 49.8%, respectively.
Take `CCn1ncc2c1CCCC2NCc1ccc(OC)c(C)c1` (stereo not given): the Percent Effect is -4.46% in assay [1] and -11.4% in assay [2].
Turning to `O=C(NC1CCCC1)[C@@H]1CN(Cc2nccs2)C[C@H]2OCC[C@H]21`, the results for the Percent Effect in assay [1] and in assay [2] were 4.4% and -7.97%, respectively.
As for `COC(=O)c1ccc(C(=O)NS(=O)(=O)c2cncc(Br)c2)cc1`, the results for the Percent Effect in assay [1] and in assay [2] were -0.323% and 8.86%, respectively.
Turning to `Cc1nc(C2CCCN2CC(=O)NCCc2ccsc2)no1` (stereo not given), the Percent Effect in assay [1] is 1.22%; in assay [2] it was -9.77%.
With `O=C(NCCNc1ncccn1)N1CCCC(C(F)(F)F)C1` (stereo not given), the Percent Effect in assay [1] amounted to 4.41%; in assay [2], 1.25%.
`CC(C)Cc1noc(CN2CCC(NC(=O)c3cccs3)CC2)n1`: the values for the Percent Effect in assay [1] and in assay [2] were 1.37% and -32.8%, respectively.
For the compound `O=C(NCCCN1CCc2ccccc2C1)c1cccnc1O`, the Percent Effect is -2.28% in assay [1] and -68.5% in assay [2].
Consider `CS(=O)(=O)N1CCOCC2(CN(Cc3ccco3)CCO2)C1` (stereo not given), for which the Percent Effect in assay [1] is -7.59%; in assay [2] it was -18.6%.
Consider `COc1cccc(CN2CCN(c3ccc4nncn4n3)C(C)C2)c1` (stereo not given), for which the Percent Effect in assay [1] was -3.34%; in assay [2] it was 14.8%.
The like results for `CN(C)C(=O)COC1COC2(CCN(S(C)(=O)=O)CC2)C1` (stereo not given) were, in that order, -4.11% and -11.5%.
Consider `Cc1ccc(NC2CCN(C(=O)c3cccn3C)CC2)nn1`, for which the results for the Percent Effect in assay [1] and in assay [2] were -9.26% and -60.3%, respectively.
In the case of `CCc1nc(C(=O)NCc2ccc(N3CCNC(=O)C3)c(F)c2)c[nH]1`, the Percent Effect in assay [1] was 2.49%; in assay [2] it was -51.1%.
As to `Cc1csc(N2CCN(C(=O)CCc3ccccn3)CC2)n1`, the Percent Effect was found to be 5.27% in assay [1] and 20.4% in assay [2].
In the case of `CN(Cc1cccnc1)C1CC2(CCN(c3ccccn3)CC2)C1`, the Percent Effect in assay [1] was 2.16%; in assay [2], -47.1%.
Turning to `CCc1noc(C(C)N(C)CC(=O)Nc2ccc(C)cc2)n1` (stereo not given), the Percent Effect in assay [1] is 1.52%; in assay [2] it was -3.18%.
As for `CC(CN1CCCC1)C(=O)N1CCC(c2nccn2CC2CC2)CC1` (stereo not given), the results for the Percent Effect in assay [1] and in assay [2] were -0.479% and -15.6%, respectively.
The corresponding values for `Cc1ncc(-c2ccnc(N3CCN(C)CC3)n2)c(-c2cccnc2)n1` are 4.45% and -20.4%.
For `Cc1nc(CN2CCO[C@@H]3CN(C(=O)NC(C)C)CC[C@@H]3C2)cs1`, the Percent Effect in assay [1] is 3.49%; in assay [2], -4.73%.
The like results for `CC(C)C1CN(C(=O)c2ccc(C(N)=O)cc2)CCS1` (stereo not given) were, in that order, 9.66% and -45.2%.
The like results for `Cn1ccnc1CN1CCN(c2ccc(C#N)cc2F)CC1` were, in that order, -2.39% and -29.4%.
The corresponding values for `COc1c(C(=O)NCc2cccnc2)nnn1Cc1ccc(C)cc1` are -4.7% and -4.95%.
For the compound `CCN(CC)C(=O)c1nnc2ccc(N3CCOCC3)cc2n1`, the Percent Effect was -5.17% in assay [1] and -18.6% in assay [2].
The like results for `COCC1Cn2nnc(-c3cnn(C)c3)c2CN1Cc1ccc(C)s1` (stereo not given) were, in that order, 1.73% and -7.17%.
Consider `CN(Cc1ccc(OC(F)F)cc1)C(=O)CS(=O)(=O)c1ccc(Cl)cc1`, for which the Percent Effect in assay [1] came to 0.524%; in assay [2], 15%.
The corresponding values for `O=C(CCc1cc2n(n1)CCCN(C(=O)c1ccccn1)C2)NC1CC1` are -1.14% and 9.76%.
Regarding `Cc1nc(C)n(CC2CN(CC(=O)Nc3cccnc3)CCO2)n1` (stereo not given), the Percent Effect in assay [1] is -1.48%; in assay [2], 2.66%.
Take `CN(C)C(=O)CNC(=O)CCn1ncc2c(Cl)cccc21`: the Percent Effect in assay [1] was -0.813%; in assay [2] it was -27.9%.
Turning to `O=C([C@H]1COC[C@H]2CN(C3CCCC3)C[C@H]21)N1CCCCO1`, the Percent Effect in assay [1] was 5.94%; in assay [2], -2.98%.
For `Cc1cccc(-c2ccc(C(=O)NCCN(C)C3CC3)c(=O)[nH]2)c1`, the Percent Effect stood at 4.25% in assay [1] and 19.3% in assay [2].
As to `Cc1cn(CC(=O)NC2CCN(S(C)(=O)=O)CC2)c2ccccc12`, the Percent Effect in assay [1] was 2.86%; in assay [2] it was -10.4%.
The like results for `Cc1nn(C)c(C)c1NC(=O)CN1CCc2c(nc(C(C)C)n2C)C1` were, in that order, -0.413% and 5.73%.
As to `CC1=Nc2c(c(=O)[nH]n2C(C)C)C(c2cccs2)S1` (stereo not given), the Percent Effect in assay [1] was determined as 7.78%; in assay [2], 5.29%.
As to `O=C(Cc1cn2ccsc2n1)N1CCCC(n2cncn2)C1` (stereo not given), the values for the Percent Effect in assay [1] and in assay [2] were -0.0111% and -30%, respectively.
With `Cc1cccc(-n2cc(C(=O)N3CCCC(n4cccn4)C3)nn2)c1` (stereo not given), the Percent Effect in assay [1] is 1.99%; in assay [2], -13.8%.
For `Cn1cnc2c1C(COCC1CCOCC1)CN(C1CCOCC1)C2` (stereo not given), the Percent Effect is 3.46% in assay [1] and -20.2% in assay [2].
For `Cc1ncc2c(n1)CN(Cc1noc(C3CC3)n1)CC2`, the Percent Effect was 0.182% in assay [1] and -46.9% in assay [2].
